The source of these data is the supplement of paper PMC10849652.

Targets with a hit are over-represented here; the source holds about 8,800 in all. About 0.5% of all pairs of compound and target were hits.

UniProt Q6NXT4, sequence (Q6NXT4 whole entry, looked up): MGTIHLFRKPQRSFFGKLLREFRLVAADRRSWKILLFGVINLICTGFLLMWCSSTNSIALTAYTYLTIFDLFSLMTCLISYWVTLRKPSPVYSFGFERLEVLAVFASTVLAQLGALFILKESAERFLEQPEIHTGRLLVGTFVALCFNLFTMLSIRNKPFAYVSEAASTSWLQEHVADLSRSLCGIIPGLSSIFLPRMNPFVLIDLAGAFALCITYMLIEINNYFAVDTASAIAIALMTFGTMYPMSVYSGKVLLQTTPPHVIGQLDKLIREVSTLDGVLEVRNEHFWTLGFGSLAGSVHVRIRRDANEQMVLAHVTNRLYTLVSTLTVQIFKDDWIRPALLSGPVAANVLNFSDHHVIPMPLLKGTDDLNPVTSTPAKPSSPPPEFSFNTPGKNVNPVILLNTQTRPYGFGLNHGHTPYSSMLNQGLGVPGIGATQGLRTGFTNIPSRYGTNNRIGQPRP
UniProt Q8N1S5, sequence (Q8N1S5 whole entry, looked up): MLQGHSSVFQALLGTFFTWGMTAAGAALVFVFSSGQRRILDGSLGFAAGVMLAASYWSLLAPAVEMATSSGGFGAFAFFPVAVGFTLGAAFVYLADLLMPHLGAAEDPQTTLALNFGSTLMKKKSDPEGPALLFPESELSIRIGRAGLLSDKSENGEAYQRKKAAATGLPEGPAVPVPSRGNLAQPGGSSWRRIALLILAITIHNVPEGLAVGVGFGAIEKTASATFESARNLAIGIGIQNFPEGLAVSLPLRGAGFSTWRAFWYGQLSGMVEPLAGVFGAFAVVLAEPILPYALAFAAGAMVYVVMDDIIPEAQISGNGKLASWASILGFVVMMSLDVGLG
UniProt Q9BWW4, sequence (Q9BWW4 whole entry, looked up): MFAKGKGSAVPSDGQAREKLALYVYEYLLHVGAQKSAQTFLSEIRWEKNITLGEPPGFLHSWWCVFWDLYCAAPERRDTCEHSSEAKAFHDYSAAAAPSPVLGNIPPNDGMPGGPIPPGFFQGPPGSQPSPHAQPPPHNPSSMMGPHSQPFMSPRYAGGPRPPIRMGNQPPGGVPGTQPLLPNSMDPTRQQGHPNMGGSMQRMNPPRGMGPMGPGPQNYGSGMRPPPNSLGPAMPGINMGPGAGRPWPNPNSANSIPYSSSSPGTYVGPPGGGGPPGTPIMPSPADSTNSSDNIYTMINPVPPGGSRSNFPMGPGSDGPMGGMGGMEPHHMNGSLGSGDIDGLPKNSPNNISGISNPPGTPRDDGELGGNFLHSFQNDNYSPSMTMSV
UniProt Q96DW6, sequence (Q96DW6 whole entry, looked up): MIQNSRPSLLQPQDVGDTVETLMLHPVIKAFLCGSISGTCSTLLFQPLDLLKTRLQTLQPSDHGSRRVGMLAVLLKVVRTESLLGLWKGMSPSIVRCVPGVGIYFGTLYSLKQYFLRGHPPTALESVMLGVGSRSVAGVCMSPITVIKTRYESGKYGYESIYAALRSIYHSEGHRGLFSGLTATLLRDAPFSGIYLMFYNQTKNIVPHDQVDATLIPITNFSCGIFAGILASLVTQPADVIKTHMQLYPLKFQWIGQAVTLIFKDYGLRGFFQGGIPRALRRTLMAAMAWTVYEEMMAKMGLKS
UniProt Q53T94, sequence (Q53T94 whole entry, looked up): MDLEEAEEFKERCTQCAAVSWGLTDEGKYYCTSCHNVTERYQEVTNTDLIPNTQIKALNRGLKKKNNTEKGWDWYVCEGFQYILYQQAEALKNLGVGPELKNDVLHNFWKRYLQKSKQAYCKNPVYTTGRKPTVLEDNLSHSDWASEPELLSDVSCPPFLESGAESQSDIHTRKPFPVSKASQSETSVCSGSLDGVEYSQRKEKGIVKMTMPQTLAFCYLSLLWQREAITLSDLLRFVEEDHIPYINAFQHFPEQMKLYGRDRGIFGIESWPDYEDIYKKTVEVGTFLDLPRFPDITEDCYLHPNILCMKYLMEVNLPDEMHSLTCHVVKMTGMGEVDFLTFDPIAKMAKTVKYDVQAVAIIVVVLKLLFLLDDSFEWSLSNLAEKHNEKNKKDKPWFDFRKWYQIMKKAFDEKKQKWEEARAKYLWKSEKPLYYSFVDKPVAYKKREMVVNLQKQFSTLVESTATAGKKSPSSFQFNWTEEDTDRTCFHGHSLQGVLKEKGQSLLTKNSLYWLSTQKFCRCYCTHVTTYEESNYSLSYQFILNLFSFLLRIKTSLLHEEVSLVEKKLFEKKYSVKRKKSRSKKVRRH
UniProt Q9H668, sequence (Q9H668 whole entry, looked up): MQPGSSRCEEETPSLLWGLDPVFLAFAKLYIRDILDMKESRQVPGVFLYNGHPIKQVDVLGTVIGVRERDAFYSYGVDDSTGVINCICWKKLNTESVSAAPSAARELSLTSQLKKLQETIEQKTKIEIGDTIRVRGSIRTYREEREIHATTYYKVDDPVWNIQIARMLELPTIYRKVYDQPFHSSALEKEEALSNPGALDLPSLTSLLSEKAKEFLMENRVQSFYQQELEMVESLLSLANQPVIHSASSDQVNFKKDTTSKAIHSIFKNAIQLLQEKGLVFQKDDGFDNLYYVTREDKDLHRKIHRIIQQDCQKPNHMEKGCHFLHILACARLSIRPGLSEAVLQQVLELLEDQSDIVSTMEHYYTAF
UniProt O60225, sequence (O60225 whole entry, looked up): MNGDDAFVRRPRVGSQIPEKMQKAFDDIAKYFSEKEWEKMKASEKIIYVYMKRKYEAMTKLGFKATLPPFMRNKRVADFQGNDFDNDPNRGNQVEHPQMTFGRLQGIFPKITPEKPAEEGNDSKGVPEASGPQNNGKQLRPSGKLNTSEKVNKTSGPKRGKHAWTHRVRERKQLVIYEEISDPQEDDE
UniProt Q13395, sequence (Q13395 whole entry, looked up): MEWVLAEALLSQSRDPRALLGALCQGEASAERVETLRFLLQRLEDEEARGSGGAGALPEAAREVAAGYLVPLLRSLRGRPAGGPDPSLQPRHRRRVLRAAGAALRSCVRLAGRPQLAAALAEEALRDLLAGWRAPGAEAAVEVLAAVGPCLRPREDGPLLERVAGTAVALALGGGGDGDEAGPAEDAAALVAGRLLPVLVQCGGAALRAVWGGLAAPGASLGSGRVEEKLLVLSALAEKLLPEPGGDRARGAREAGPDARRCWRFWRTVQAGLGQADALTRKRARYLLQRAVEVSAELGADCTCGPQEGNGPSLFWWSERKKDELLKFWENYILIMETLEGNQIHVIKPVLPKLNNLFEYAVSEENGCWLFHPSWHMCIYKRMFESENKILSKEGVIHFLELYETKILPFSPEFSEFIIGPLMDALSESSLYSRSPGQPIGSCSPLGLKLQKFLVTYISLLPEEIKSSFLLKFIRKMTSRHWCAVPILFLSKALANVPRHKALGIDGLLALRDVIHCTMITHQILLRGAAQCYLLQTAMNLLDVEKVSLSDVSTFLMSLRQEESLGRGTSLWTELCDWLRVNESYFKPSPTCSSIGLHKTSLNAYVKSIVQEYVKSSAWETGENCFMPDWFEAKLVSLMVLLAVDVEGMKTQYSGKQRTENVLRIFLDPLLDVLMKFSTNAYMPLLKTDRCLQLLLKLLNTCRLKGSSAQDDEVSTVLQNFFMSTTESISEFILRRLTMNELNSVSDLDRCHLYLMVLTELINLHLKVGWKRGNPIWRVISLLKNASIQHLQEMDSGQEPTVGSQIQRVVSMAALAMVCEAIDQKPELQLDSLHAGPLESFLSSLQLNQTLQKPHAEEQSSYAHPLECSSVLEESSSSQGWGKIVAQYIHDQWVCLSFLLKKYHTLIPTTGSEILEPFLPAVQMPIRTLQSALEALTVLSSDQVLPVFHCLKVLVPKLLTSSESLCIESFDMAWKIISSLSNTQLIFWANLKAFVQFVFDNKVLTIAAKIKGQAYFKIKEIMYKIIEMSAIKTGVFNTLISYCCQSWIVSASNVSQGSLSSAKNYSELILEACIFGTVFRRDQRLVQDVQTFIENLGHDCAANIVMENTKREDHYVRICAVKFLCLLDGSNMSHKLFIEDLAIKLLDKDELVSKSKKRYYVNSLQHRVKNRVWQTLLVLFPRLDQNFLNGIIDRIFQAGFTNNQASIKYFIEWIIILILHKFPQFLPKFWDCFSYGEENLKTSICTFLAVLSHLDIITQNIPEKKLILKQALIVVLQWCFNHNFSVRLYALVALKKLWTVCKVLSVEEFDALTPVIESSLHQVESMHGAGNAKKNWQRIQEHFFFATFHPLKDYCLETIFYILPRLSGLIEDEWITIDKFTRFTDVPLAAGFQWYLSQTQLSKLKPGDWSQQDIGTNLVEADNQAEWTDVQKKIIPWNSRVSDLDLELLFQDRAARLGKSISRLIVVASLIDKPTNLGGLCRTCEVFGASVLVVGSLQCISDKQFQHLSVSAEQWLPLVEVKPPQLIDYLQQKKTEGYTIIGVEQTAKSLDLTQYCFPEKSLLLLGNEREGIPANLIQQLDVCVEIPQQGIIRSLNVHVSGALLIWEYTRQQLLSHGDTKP
UniProt Q9Y3B4, sequence (Q9Y3B4 whole entry, looked up): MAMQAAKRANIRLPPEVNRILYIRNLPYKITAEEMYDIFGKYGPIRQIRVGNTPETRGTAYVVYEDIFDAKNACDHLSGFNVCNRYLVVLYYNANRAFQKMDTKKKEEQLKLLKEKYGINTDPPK
UniProt Q13188, sequence (Q13188 whole entry, looked up): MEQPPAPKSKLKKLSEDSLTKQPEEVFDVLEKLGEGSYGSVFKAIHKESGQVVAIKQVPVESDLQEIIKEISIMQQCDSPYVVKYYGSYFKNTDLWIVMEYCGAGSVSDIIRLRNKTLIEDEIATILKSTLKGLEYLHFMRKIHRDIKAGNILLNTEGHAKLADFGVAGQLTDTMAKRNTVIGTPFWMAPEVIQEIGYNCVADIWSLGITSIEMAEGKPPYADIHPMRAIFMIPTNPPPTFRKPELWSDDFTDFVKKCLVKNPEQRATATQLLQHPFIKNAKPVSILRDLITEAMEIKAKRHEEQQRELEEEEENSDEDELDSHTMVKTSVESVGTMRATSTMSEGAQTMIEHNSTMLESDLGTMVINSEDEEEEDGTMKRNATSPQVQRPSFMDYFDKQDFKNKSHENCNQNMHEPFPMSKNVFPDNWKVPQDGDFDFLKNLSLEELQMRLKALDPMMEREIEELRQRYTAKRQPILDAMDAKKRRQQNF
UniProt Q96EX1, sequence (Q96EX1 whole entry, looked up): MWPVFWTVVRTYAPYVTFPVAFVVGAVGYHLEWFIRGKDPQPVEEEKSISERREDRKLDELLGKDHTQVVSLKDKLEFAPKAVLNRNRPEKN

Compound in one assay: CCn1cc(-c2ccnc3[nH]c(-c4cccc(CN(C)C)c4)cc23)c(-c2ccc(NC(=O)N(C)C)cc2)n1
Nature of the assay: log2 fold change, soluble protein after heating vs DMSO (PISA); higher = thermal stabilisation; K562 lysate, 10 uM; active = over 0.2 and 3.5 SD of the protein, either way, in both replicates (recomputed). In short, it runs like this:
(§1)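 Dounce homogenisation of K562 pellets in PBS pH 7.4 with 1 mM MgCl2 produced a crude extract, used at 1 mg/mL protein. Exposure to 10 μM compound lasted 30 min, and aliquots were then heated for 3 min across 48°C-58°C, pooled and brought to 0.5% NP-40 at 4°C. The supernatant after 21,000xg for 90 min was quantified by TMTpro 16plex LC-MS/MS with channel sums equalised. Duplicate values are given as log-two fold change in thermal stability relative to solvent controls.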
Consider SORBS3 (UniProt O60504), for which the log2 fold change is -0.025 (inactive).

Consider SF3B6 (UniProt Q9Y3B4), for which the log2 fold change is 0.061 (inactive).

Take TAF1B (UniProt Q53T94): the log2 fold change was -0.12 (inactive).

For SH3GL1 (UniProt Q99961), the log2 fold change is 0.044 (inactive).

Regarding SLC25A38 (UniProt Q96DW6), the log2 fold change was -0.055 (inactive).

Regarding SLC30A6 isoform 2 (UniProt Q6NXT4), the log2 fold change was -0.127 (inactive).

For the target SIX5 (UniProt Q8N196), the log2 fold change was 0.538 (inactive).

Regarding SSBP3 (UniProt Q9BWW4), the log2 fold change is -0.03 (inactive).

Regarding SNRPD2 (UniProt P62316), the log2 fold change was -0.083 (inactive).

With SNUPN (UniProt O95149), the log2 fold change was -0.024 (inactive).

On to SLC39A11 (UniProt Q8N1S5), for which the log2 fold change is -0.043 (inactive).

STN1 (UniProt Q9H668): the log2 fold change is -0.179 (inactive).

As for SRSF9 (UniProt Q13242), the log2 fold change is -0.006 (inactive).

Regarding SMIM12 (UniProt Q96EX1), the log2 fold change was 0.355 (active).

Turning to SZT2 (UniProt Q5T011), the log2 fold change is 0.035 (inactive).

On to SLC25A44 (UniProt Q96H78), for which the log2 fold change was 0.021 (inactive).

As for SYNE2 isoform 2 (UniProt Q8WXH0), the log2 fold change was -0.966 (active).

In the case of STK3 isoform 2 (UniProt Q13188), the log2 fold change was -0.017 (inactive).

For SPPL2A (UniProt Q8TCT8), the log2 fold change was -0.196 (inactive).

For SURF2 (UniProt Q15527), the log2 fold change is -0.063 (inactive).

Consider SPC25 (UniProt Q9HBM1), for which the log2 fold change was -0.083 (inactive).

Take SH3BP2 isoform 4 (UniProt P78314): the log2 fold change was -0.04 (inactive).

With TARBP1 (UniProt Q13395), the log2 fold change was -0.053 (inactive).

For SSX5 isoform 2 (UniProt O60225), the log2 fold change is -0.926 (active).

Turning to SRRT (UniProt Q9BXP5), the log2 fold change is 0.061 (inactive).

Regarding SMIM1 (UniProt B2RUZ4), the log2 fold change was -0.036 (inactive).

For SOX5 (UniProt P35711), the log2 fold change was -0.043 (inactive).

In the case of SYK (UniProt P43405), the log2 fold change was -0.644 (active).

In the case of SUZ12 (UniProt Q15022), the log2 fold change was -0.026 (inactive).

With SRGN (UniProt P10124), the log2 fold change was -0.022 (inactive).

Compound in a further assay: CN1CCC(CNc2ccc3ncc(-c4cccc(OC(F)(F)F)c4)n3n2)CC1
The description is as above. In short, it runs like this:
as §1
In the case of SORBS3 (UniProt O60504), the log2 fold change is 0.004 (inactive).

On to SF3B6 (UniProt Q9Y3B4), for which the log2 fold change is -0.013 (inactive).

As to TAF1B (UniProt Q53T94), the log2 fold change was 0.166 (inactive).

SH3GL1 (UniProt Q99961): the log2 fold change is -0.022 (inactive).

Take SLC25A38 (UniProt Q96DW6): the log2 fold change was 0.067 (inactive).

In the case of SLC30A6 isoform 2 (UniProt Q6NXT4), the log2 fold change was 0.063 (inactive).

With SIX5 (UniProt Q8N196), the log2 fold change was -0.132 (inactive).

SSBP3 (UniProt Q9BWW4): the log2 fold change was -0.083 (inactive).

For the target SNRPD2 (UniProt P62316), the log2 fold change is 0.051 (inactive).

SNUPN (UniProt O95149): the log2 fold change was -0.036 (inactive).

With SLC39A11 (UniProt Q8N1S5), the log2 fold change is 0.147 (inactive).

Consider STN1 (UniProt Q9H668), for which the log2 fold change was 0.31 (inactive).

As for SRSF9 (UniProt Q13242), the log2 fold change was -0.029 (inactive).

Turning to SMIM12 (UniProt Q96EX1), the log2 fold change is -0.269 (inactive).

Turning to SZT2 (UniProt Q5T011), the log2 fold change is 0.094 (inactive).

Consider SLC25A44 (UniProt Q96H78), for which the log2 fold change was 0.17 (inactive).

With SYNE2 isoform 2 (UniProt Q8WXH0), the log2 fold change was 0.371 (inactive).

STK3 isoform 2 (UniProt Q13188): the log2 fold change is 0.216 (inactive).

With SPPL2A (UniProt Q8TCT8), the log2 fold change was 0.202 (inactive).

As for SURF2 (UniProt Q15527), the log2 fold change was 0.02 (inactive).

On to SPC25 (UniProt Q9HBM1), for which the log2 fold change is -0.004 (inactive).

In the case of SH3BP2 isoform 4 (UniProt P78314), the log2 fold change is 0.089 (inactive).

TARBP1 (UniProt Q13395): the log2 fold change was -0.034 (inactive).

On to SSX5 isoform 2 (UniProt O60225), for which the log2 fold change is 0.049 (inactive).

For SRRT (UniProt Q9BXP5), the log2 fold change was -0.1 (inactive).

SMIM1 (UniProt B2RUZ4): the log2 fold change is -0.222 (inactive).

For the target SOX5 (UniProt P35711), the log2 fold change is -0.043 (inactive).

Take SYK (UniProt P43405): the log2 fold change is -0.001 (inactive).

Regarding SUZ12 (UniProt Q15022), the log2 fold change was -0.002 (inactive).

On to SRGN (UniProt P10124), for which the log2 fold change was 0.101 (inactive).
